Among all 2,300 compounds or so, about 550 (24%) were called active. No rule for the calls is given here. A selection follows. Measured potencies and affinities stand elsewhere.

The experiment is described as follows: Vero E6 cell cytotoxicity, dose response, cytotoxicity control for non-replicating M. tuberculosis project, secondary assay (AID 492998). The following applies: series mostly up to 20 µM.
Turning to `CCCCC1CCC(C(=O)Nc2ccc(S(=O)(=O)Nc3nccs3)cc2)CC1` (stereo not drawn), the molecule was classed as inactive.
Turning to `CCCOC(=O)c1ccc(NC(=O)c2ccccc2OC)cc1`, the result was inactive.
Take `CCOC(=O)C1CCN(Cc2ccc(-c3ccccc3)cc2)CC1`: the molecule was called inactive.
The entry for `OC(C#CCN1CCOCC1)c1cccs1` (stereo not drawn) is “inactive”; for `C=CCNc1nnc(Sc2ncccc2[N+](=O)[O-])s1` it is “inactive”.
Consider `S=C1CN=C(c2ccccc2)c2cc(Cl)ccc2N1`, for which the outcome was inactive.
Regarding `CC(C)Oc1ccc(C(=O)CCN2CCCCC2)cc1`, the outcome was inactive.
Consider `Cc1ccc(CCC(=O)Nc2cc(Cl)ccc2Cl)o1`, for which the molecule was called inactive.
For the molecule `CCOc1ccc(CC(=O)N2N=C(C)CC2(O)C(F)(F)F)cc1` (stereo not drawn), the outcome was inactive.
Take `CCn1nnc(NC(=O)COc2ccc(C3CCCCC3)cc2)n1`: the molecule was called inactive.
Turning to `O=C(NCc1ccc(F)cc1)c1ccc(Br)o1`, the molecule was called inactive.
Regarding `Cc1ccc(OCC(=O)N/N=C/c2ccc([N+](=O)[O-])o2)cc1`, the call was inactive.
As to `CCn1nnc(NC(=O)c2ccc(-c3ccc(Cl)cc3)o2)n1`, the outcome was inactive.
For `O=C(c1ccc([N+](=O)[O-])o1)N1CCN(Cc2ccccc2)CC1` the value was “inactive”.
For `O=C(NCCC1=CCCCC1)c1ccc(F)cc1`, the molecule was classed as inactive.
For the molecule `O=C(CCC1CCCC1)Nc1ccc(Br)cn1`, the molecule was classed as inactive.
Take `O=C(c1cc(F)ccc1F)C1CCCN(Cc2ccc3nonc3c2)C1` (stereo not drawn): the result was inactive.
As to `CC(C)Cn1c(N)c(C(=O)COC(=O)c2cnc(Cl)c(Cl)c2)c(=O)n(C)c1=O`, the result was inactive.
For the molecule `COc1cc(N=c2ssnc2Cl)cc(OC)c1`, the outcome was inactive.
As to `CCOC(=O)COc1ccc2c(=O)cc(-c3ccccc3)oc2c1`, the call was inactive.
For `COC(=O)C(C)Oc1ccc2cc(-c3ccccc3)c(=O)oc2c1` (stereo not drawn), the call was inactive.
The entry for `Cc1ccccc1OCC(=O)OCC(=O)c1ccc[nH]1` is “inactive”; for `Cc1ccc(-c2nnc(-c3cccs3)o2)cc1` it is “inactive”.
For the molecule `COc1cccc(OCc2nnc(-c3cccs3)o2)c1`, the molecule was called inactive.
Turning to `Fc1ccc(-c2nnc(-c3ccc(F)cc3)o2)cc1`, the molecule was classed as inactive.
For `Fc1ccc(-c2nnc(CSc3nnc(-c4cccs4)o3)o2)cc1` the value was “inactive”; for `Cc1cc(C(=O)N/N=C/c2ccc(OC(=O)c3ccccc3Br)cc2)n[nH]1`, “inactive”.
The entry for `Oc1oc(-c2ccco2)nc1C=Nc1cccc(Cl)c1` is “inactive”.
For `CCc1cc(C(c2ccncc2)N2CCN(C)CC2)c(NC(=O)c2ccccc2)s1` (stereo not drawn) the value was “inactive”.
As to `CCOC(=O)C1(CC2CCCCO2)CCN(Cc2nccn2-c2ccc(OC)cc2)CC1` (stereo not drawn), the outcome was inactive.
Regarding `COC12C(COC(N)=O)C3=C(C(=O)C(C)=C(N)C3=O)N1CC1C2N1C` (stereo not drawn), the molecule was called inactive.
Consider `c1ccc(C2=Nc3ccccc3OC2)cc1`, for which the result was inactive.
The entry for `Cc1cc2nc(/N=C(\N)NC(=O)C(C)C)nc(C)c2cc1C` is “inactive”; for `Cc1ccc2nc(CCc3nc4ccc(C)cc4[nH]3)[nH]c2c1` it is “inactive”; for `CC(C)OC(=O)CCCCCN1C(=O)CSC1=S` it is “inactive”.
For the molecule `O=C(Nc1ccccn1)c1ccc(C(=O)c2ccccc2)cc1`, the call was inactive.
Consider `CCCCNC(=O)COC(=O)c1cc(Br)ccc1Cl`, for which the molecule was classed as inactive.
`Cc1[nH]n2c(=O)c3c(nc2c1-c1ccccc1)CCCC3`: the call was inactive.
`CCOC(=O)COc1ccc2c(c1)C(=O)CC1(CCCCC1)O2`: the molecule was called inactive.
As for `O=C(COc1ccc(Cl)cc1)Nc1ccccc1Cl`, the outcome was inactive.
For the molecule `CC1=NN(C(=O)COc2ccccc2C)C(O)(c2ccc(Cl)cc2)C1` (stereo not drawn), the molecule was called inactive.
As to `Cc1cc(Cl)ccc1NNC(=O)c1c(C)noc1C`, the outcome was inactive.
As to `COc1ccc(C(=O)NN/C(C)=C/C(=O)c2ccccc2)cc1`, the molecule was classed as inactive.
The entry for `O=C(N/N=C/C=C/c1cccc([N+](=O)[O-])c1)c1ccncc1` is “inactive”; for `COc1cccc(OCCNC(=O)c2cc([N+](=O)[O-])cc([N+](=O)[O-])c2)c1` it is “inactive”.
As to `Cc1ccc(CSCCNC(=O)c2cccc([N+](=O)[O-])c2)cc1`, the molecule was called inactive.
Consider `O=C(N/N=C/c1ccccn1)c1cccc([N+](=O)[O-])c1`, for which the result was inactive.
As for `O=C(Oc1cccc2cccnc12)c1cccc([N+](=O)[O-])c1`, the molecule was called inactive.
With `O=C(c1ccco1)N1CCN(c2ccc(F)cc2)CC1`, the molecule was classed as inactive.
In the case of `CCOC(=O)C(=O)Cc1nc2ccccc2s1`, the result was inactive.
For `C=C1CCC[C@]2(C)C[C@H]3OC(=O)C(CNC(C)CCCC(C)C)[C@H]3CC12` (stereo partly drawn), the outcome was inactive.
For `COc1ccc([C@@]2(O)c3c(ccc(CC=C(C)C)c3O)NC(=O)[C@@H]2OC)cc1` the value was “inactive”; for `COc1ccccc1C(c1nnnn1Cc1ccccc1)N1CCC(C(N)=O)CC1` (stereo not drawn), “inactive”.
Take `Cc1ccc(-c2nnc(SCC#CCOC(=O)c3ccco3)o2)cc1`: the molecule was classed as inactive.
In the case of `O=C(Cc1ccc(F)cc1)Nc1ccc(Cl)cn1`, the molecule was called inactive.
In the case of `O=C1N(c2ccc3c(c2)OCCO3)C(c2ccccc2)C1(F)F` (stereo not drawn), the molecule was called inactive.
As to `CCCCNC(=O)Cc1ccc(C)cc1`, the molecule was called inactive.
Consider `CC(C)(C)c1ccc2c(c1)OC(C(=O)N/N=C\c1ccccn1)CO2` (stereo not drawn), for which the molecule was called inactive.
The entry for `O=C(N/N=C\c1ccc([N+](=O)[O-])o1)C1COc2ccccc2O1` (stereo not drawn) is “inactive”.
Consider `Cn1cccc1/C=N\NC(=O)C1COc2ccccc2O1` (stereo not drawn), for which the molecule was called inactive.
Regarding `O=C(Nc1ccc([N+](=O)[O-])cc1)C1COc2ccccc2O1` (stereo not drawn), the molecule was classed as inactive.
Turning to `O=C(Nc1cccc(Cl)c1)C1COc2ccccc2O1` (stereo not drawn), the outcome was inactive.
Take `CC(C)NC(=O)C1COc2ccccc2O1` (stereo not drawn): the outcome was inactive.
In the case of `Clc1ccc(CN2C3=NCCCN3c3ccccc32)cc1`, the result was inactive.
For `C#CCOc1coc(COC(=O)c2ccccc2)cc1=O` the value was “inactive”; for `Cc1ccc(C(C)NC(=O)c2cc3ccccc3oc2=O)cc1C` (stereo not drawn), “inactive”; for `COC(=O)C1=C(C)N(Cc2ccccc2)C(=NCc2ccccc2)N[C@H]1c1cccc(F)c1`, “inactive”.
With `CC(OC(=O)c1ccc2c(=O)n3c(nc2c1)CCCCC3)C(=O)Nc1ccc(Cl)cn1` (stereo not drawn), the result was inactive.
As for `CCOC(=O)Cn1cc(C#N)c2ccccc21`, the molecule was classed as inactive.
For the molecule `O=C(NCc1nnc(SC/C=C/c2ccccc2)o1)c1ccco1`, the call was inactive.
For `CCCC(C)C(=O)Nc1ccc(Cl)cn1` (stereo not drawn), the call was inactive.
Consider `CC(C)(C)OC(=O)NCCc1nnc(S(=O)(=O)Cc2ccc(Cl)cc2Cl)o1`, for which the molecule was called inactive.
`Nc1nc2ccccc2n1CCOc1ccc(Br)cc1`: the result was inactive.
On to `Cn1c(CNc2ccccc2O)nc2ccccc21`, for which the call was inactive.
For `O=C(Nc1nc2ccccc2n1CCN1CCCC1)C1CCCCC1`, the molecule was called inactive.
With `O=C(Nc1ccc(-c2nc3ccccc3c(=O)o2)cc1)c1ccco1`, the molecule was classed as inactive.
The entry for `CCOC(=O)c1csc(COc2ccccc2Cl)n1` is “inactive”; for `Nc1nc2ccccc2n1CCOc1ccccc1Cl` it is “inactive”.
Regarding `O=C(COC(=O)c1cccs1)NCCC1=CCCCC1`, the molecule was classed as inactive.
As for `O=C(OCC(=O)N1CCc2ccccc21)c1ccc([N+](=O)[O-])cc1`, the molecule was called inactive.
For `CN(C)CCN1C(=O)c2oc3ccccc3c(=O)c2C1c1cccc(Br)c1` (stereo not drawn) the value was “inactive”.
As for `COC(=O)COc1cccc(NC(=O)COc2ccccc2)c1`, the call was inactive.
`COc1ccc(OC(=O)c2cc3ccccc3o2)cc1`: the molecule was called inactive.
Regarding `CC(=O)c1ccc(OCC(=O)Nc2ccc3c(c2)CCC3)cc1`, the outcome was inactive.
The entry for `CC(=O)c1ccc(NC(=O)CCc2ccc(C)o2)cc1` is “inactive”; for `CC1=NN(C(=O)c2ccccc2F)C(O)(c2ccc(Cl)cc2)C1` (stereo not drawn) it is “inactive”; for `Clc1cccc(/C=N\Nc2nccs2)c1` it is “inactive”.
Consider `Cc1ccc(OCC(=O)OCc2c(C)noc2C)cc1C`, for which the molecule was classed as inactive.
The entry for `CCOC(=O)CN1NC2(CCCC(C)C2)NC1=S` (stereo not drawn) is “inactive”; for `Clc1c(OCCCn2ccnc2)ccc2ccccc12` it is “inactive”; for `Cc1cccnc1NC(=O)c1c(O)c2ccccc2n(C)c1=O` it is “inactive”.
Regarding `Cn1c(=O)c(Oc2ccc(Cl)cc2)c(O)c2ccccc21`, the call was inactive.
For the molecule `C=CCn1c(=O)c(C(=O)Nc2cccnc2)c(O)c2ccccc21`, the molecule was classed as inactive.
For `CCn1c(=O)c(C(=O)Nc2ncccc2C)c(O)c2ccccc21` the value was “inactive”.
Take `COc1ccc(C(O)CNc2ccc(C)cc2)cc1` (stereo not drawn): the molecule was classed as inactive.
As for `COc1ccc(NC(=O)c2nc3ccccc3s2)cc1`, the molecule was called inactive.
Take `CC(C)c1cc(C(=O)N/N=C/C=C/c2ccccc2)n[nH]1`: the outcome was inactive.
For `O=C(COc1ccccc1)Nc1ccc(Cl)cn1` the value was “inactive”; for `O=C(NCc1ccccc1CN1CCCC1)c1cc2ccccc2o1`, “inactive”.
As to `O=Cc1ccnc(-c2ccc(OC(=O)c3ccco3)cc2)n1`, the molecule was called inactive.
For the molecule `CCC1CCc2sc(C(=O)NCC3CCCO3)cc2C1` (stereo not drawn), the call was inactive.
For the molecule `CCOc1cc(C=O)cc(N=Nc2cccc([N+](=O)[O-])c2)c1O`, the molecule was called inactive.
Turning to `O=C(COc1ccc2ccccc2c1Br)N1CCCC1`, the molecule was classed as inactive.
On to `CCCn1c(=O)c(C(=O)N/N=C/c2ccccc2F)c(O)c2ccccc21`, for which the outcome was inactive.
With `Nc1nonc1C(=O)N/N=C/c1ccc([N+](=O)[O-])o1`, the result was inactive.
Turning to `CC1=NN(C(=O)c2ccoc2C)C(O)(C(F)(F)F)C1` (stereo not drawn), the call was inactive.
In the case of `COC(=O)C(O)(c1ccc(NC(=S)NC(=O)c2ccccc2)cc1)C(F)(F)F` (stereo not drawn), the outcome was inactive.
As for `CCOC(=O)Nc1ccc2c(c1)N(C(=O)CCCl)c1ccccc1[S@]2=O`, the outcome was inactive.
For `C=CCn1c(O)c(C(C)=Nc2ccc(C(=O)OCC)cc2)c(=O)[nH]c1=O` the value was “inactive”; for `CCCCNC(=O)Nc1nnc(-c2ccc(Cl)cc2)o1`, “inactive”.
Take `CCOC(=O)c1ccc(NC2OC(=O)c3ccccc32)cc1` (stereo not drawn): the molecule was called inactive.
`C=CCN=C1SC(CC)C(=O)N1S(=O)(=O)c1ccc(C)cc1` (stereo not drawn): the result was inactive.
As for `Cc1ccc(C(=O)CCC2CCCC2=O)cc1` (stereo not drawn), the result was inactive.

(Values after PubChem BioAssay AID492998 (Southern Research Specialized Biocontainment Screening …, 2010).)
